For two sequences, binding signal results are on record in publication PMC7862700, “An all-to-all approach to the identification of sequence-specific readers for epigenetic DNA modifications on cytosine”.

Holding throughout (assay): DAPPL (digital affinity profiling via proximity ligation, sequencing); 10 mM Tris-HCl pH 7.5, 50 mM NaCl, 1 mM DTT, 4% glycerol, room temperature, 30 min; GST-TFs on glutathione beads, 16-mer random dsDNA library, 0.1% formaldehyde crosslink after washing; high values mean tight binding
Common to all, as to conditions: protein: recombinant; tags: N-terminal GST; dsDNA, one strand shown

Experiment [1] deals with T1, GABPA (Homo sapiens, UniProt Q06546 1-454).
T1 sequence: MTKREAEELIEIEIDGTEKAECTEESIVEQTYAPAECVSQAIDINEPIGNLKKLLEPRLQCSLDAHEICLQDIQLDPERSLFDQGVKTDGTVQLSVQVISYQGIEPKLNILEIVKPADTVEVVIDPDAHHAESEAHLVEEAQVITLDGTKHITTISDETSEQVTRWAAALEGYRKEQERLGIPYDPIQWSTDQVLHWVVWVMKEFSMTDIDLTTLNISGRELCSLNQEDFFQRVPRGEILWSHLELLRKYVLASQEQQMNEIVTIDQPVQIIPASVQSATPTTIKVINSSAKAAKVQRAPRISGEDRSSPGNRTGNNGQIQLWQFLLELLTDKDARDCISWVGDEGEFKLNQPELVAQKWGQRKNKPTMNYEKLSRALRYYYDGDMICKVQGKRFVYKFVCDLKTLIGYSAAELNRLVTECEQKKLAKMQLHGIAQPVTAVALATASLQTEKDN
A digest of the protocol: (§1)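 Binding signal is defined as a hexamer's read frequency for one factor over its frequency for the tag-only sample. To obtain reads, GST-fused human transcription factors were expressed in yeast, captured on glutathione beads, barcoded with DNA and pooled with that sample. Pools met 200 nmole of a 16-mer random double-stranded DNA library in Tris/NaCl/DTT/glycerol buffer for 30 min at room temperature before washing, 0.1% formaldehyde crosslinking, proximity ligation (BsaI/T4 ligase, 1 h, 37 °C), PCR and Illumina NextSeq500 sequencing.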

Experiment [2] concerns the target ELF1 (Homo sapiens, UniProt P32519 1-619). The method, boiled down: as §1
In experiment [3] the target is SPI1 (Homo sapiens, UniProt P17947 1-270). A digest of the protocol:
as §1

The target of experiment [4] is SPIB (Homo sapiens, UniProt Q01892 1-262). The method, boiled down: as §1
Chain of SPIB (Q01892 whole entry): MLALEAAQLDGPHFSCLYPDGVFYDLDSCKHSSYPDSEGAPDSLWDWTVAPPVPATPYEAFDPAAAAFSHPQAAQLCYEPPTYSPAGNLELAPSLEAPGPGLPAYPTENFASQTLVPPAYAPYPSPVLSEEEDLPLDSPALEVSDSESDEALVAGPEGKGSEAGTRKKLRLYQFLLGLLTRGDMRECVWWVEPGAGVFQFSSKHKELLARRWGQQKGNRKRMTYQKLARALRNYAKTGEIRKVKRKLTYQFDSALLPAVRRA
In experiment [5] the target is T2, FEV (Homo sapiens, UniProt Q99581 1-238).
T2 sequence: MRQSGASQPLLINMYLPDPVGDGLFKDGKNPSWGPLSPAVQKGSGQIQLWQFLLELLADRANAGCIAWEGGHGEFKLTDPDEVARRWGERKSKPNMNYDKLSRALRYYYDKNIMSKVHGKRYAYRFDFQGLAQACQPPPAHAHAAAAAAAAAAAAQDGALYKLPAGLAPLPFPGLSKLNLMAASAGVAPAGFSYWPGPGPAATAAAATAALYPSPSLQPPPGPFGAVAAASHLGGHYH
A digest of the protocol:
as §1

In experiment [6] the target is ELF4 (Homo sapiens, UniProt Q99607 1-663). A digest of the protocol:
as §1

Experiment [7] concerns the target T3, ELK4 (Homo sapiens, UniProt P28324-2 1-405).
T3 sequence: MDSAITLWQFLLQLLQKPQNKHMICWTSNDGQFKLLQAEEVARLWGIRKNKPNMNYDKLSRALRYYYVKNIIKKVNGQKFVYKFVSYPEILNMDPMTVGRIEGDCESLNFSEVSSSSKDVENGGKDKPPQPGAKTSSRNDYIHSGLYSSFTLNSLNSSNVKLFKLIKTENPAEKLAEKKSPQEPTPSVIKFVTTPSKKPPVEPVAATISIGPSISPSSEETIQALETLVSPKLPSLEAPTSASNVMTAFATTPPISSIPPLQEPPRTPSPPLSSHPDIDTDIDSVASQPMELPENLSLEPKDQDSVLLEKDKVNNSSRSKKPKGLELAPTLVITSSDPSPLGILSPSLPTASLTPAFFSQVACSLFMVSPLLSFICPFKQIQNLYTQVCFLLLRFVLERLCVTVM
The method, boiled down: as §1

For experiment [8], the target named is T4, ETV2 (Homo sapiens, UniProt O00321 1-342).
T4 sequence: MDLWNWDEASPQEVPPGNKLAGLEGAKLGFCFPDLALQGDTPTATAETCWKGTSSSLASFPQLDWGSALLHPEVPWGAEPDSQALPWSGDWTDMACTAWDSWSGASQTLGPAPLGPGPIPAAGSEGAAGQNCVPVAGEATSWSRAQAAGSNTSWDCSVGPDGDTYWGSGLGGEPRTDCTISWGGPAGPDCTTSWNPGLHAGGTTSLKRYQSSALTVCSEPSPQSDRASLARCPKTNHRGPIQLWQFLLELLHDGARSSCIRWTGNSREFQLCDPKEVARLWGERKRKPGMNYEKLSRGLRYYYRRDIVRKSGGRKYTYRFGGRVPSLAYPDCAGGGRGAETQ
The method, boiled down: as §1

The target in experiment [9] is T5, ELF3 (Homo sapiens, UniProt P78545 1-371).
T5 sequence: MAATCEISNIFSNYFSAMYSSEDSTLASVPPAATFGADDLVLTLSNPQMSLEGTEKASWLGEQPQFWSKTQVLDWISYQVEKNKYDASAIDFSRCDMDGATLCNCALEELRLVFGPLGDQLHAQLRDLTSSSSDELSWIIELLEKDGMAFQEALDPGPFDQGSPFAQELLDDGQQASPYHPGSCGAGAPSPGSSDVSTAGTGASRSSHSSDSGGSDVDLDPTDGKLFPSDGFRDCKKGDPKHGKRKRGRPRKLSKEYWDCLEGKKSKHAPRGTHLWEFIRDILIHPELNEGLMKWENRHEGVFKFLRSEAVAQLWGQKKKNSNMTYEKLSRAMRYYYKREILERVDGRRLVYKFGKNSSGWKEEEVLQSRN
The method, boiled down:
as §1

The target in experiment [10] is T6, ERF (Homo sapiens, UniProt P50548 1-548).
T6 sequence: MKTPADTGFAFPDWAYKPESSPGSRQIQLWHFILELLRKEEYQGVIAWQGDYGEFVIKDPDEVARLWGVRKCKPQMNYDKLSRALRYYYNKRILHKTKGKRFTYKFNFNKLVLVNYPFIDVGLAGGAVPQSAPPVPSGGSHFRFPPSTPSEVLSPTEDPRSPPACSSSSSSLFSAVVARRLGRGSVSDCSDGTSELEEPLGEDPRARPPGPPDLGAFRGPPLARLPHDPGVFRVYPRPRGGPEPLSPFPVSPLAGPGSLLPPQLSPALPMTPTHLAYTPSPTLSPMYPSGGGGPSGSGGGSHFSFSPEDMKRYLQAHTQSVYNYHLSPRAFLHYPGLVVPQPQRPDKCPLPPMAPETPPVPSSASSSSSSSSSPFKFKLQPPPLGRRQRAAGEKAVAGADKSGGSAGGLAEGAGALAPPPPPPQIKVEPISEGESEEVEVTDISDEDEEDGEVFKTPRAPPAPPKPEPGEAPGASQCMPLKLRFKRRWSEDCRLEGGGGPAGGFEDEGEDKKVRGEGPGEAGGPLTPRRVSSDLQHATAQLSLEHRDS
The method, boiled down:
as §1

Experiment [11] has as its target T7, ETV3L (Homo sapiens, UniProt Q6ZN32 1-361).
T7 sequence: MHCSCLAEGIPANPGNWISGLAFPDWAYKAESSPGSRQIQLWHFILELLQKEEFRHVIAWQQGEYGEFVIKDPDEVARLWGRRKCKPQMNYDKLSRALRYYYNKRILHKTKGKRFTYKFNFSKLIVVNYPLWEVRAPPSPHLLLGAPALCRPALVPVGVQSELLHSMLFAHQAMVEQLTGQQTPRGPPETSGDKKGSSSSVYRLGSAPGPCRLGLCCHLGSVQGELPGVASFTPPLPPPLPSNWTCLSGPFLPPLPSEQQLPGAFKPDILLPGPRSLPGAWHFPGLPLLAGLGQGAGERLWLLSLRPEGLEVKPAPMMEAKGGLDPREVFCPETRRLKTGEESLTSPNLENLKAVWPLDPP
A digest of the protocol: as §1

The target in experiment [12] is T8, SPDEF (Homo sapiens, UniProt O95238 1-335).
T8 sequence: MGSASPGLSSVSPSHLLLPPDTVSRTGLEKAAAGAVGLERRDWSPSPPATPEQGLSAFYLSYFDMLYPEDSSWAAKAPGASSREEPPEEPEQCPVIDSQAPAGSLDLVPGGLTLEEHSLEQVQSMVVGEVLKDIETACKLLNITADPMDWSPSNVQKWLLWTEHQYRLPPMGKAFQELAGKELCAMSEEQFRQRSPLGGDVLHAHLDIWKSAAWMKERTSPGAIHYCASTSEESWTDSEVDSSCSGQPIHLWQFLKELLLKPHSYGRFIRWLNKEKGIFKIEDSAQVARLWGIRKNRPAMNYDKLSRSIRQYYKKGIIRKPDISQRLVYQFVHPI
The method, boiled down:
as §1

Experiment [13] has as its target T9, ETV7 (Homo sapiens, UniProt Q9Y603 1-341).
T9 sequence: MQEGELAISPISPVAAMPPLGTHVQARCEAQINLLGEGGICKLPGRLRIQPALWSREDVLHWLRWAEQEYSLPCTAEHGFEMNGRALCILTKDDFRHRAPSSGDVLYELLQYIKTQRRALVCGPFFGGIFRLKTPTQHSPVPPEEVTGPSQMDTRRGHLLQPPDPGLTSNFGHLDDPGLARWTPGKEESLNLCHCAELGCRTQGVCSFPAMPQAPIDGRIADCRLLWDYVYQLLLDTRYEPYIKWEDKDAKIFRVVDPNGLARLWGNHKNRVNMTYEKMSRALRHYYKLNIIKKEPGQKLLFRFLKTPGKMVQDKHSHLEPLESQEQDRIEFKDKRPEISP
A digest of the protocol:
as §1

Experiment [14] has as its target T10, ELF5 (Homo sapiens, UniProt Q9UKW6-2 1-255).
T10 sequence: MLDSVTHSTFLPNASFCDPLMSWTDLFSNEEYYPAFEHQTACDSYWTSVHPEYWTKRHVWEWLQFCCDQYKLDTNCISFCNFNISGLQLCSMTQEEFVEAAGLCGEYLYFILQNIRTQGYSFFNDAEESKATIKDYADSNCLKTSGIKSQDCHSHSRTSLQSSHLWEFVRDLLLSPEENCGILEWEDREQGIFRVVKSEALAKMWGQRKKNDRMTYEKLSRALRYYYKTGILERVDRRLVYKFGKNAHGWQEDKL
A digest of the protocol: as §1

The target in experiment [15] is T11, ETV3 (Homo sapiens, UniProt P41162-2 1-143).
T11 sequence: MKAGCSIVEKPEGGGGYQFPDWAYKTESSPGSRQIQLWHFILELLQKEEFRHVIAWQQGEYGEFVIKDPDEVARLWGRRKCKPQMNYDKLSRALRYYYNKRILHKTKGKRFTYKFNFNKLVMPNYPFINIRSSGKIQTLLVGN
A digest of the protocol:
as §1

The target of experiment [16] is T12, ELK1 (Homo sapiens, UniProt P19419 1-428).
T12 sequence: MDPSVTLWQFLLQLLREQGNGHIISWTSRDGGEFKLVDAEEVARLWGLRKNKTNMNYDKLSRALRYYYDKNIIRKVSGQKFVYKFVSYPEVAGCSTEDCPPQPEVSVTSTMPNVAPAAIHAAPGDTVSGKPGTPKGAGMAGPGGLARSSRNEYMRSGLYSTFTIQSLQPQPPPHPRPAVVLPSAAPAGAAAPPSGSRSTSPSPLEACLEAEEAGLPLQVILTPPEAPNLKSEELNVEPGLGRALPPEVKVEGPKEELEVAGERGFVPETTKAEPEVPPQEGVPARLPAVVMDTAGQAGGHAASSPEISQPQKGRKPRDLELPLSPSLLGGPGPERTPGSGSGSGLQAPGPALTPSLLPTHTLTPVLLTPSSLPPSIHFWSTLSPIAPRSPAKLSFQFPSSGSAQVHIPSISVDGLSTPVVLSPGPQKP
The method, boiled down:
as §1

Experiment [17] deals with T13, ELK3 (Homo sapiens, UniProt P41970 1-407).
T13 sequence: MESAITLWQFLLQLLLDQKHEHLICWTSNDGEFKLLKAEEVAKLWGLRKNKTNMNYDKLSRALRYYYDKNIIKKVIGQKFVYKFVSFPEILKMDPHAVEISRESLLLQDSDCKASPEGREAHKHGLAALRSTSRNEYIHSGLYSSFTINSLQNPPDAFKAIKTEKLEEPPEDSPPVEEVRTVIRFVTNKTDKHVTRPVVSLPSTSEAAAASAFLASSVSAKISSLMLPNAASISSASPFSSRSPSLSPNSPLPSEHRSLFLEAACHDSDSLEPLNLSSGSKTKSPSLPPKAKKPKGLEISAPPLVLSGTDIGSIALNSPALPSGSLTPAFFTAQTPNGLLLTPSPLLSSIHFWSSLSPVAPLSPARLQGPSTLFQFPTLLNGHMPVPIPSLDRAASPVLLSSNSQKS
A digest of the protocol: as §1

For experiment [18], the target named is ETV1 (Homo sapiens, UniProt P50549 1-477). The method, boiled down:
as §1

Chain of ELF1 (P32519 whole entry): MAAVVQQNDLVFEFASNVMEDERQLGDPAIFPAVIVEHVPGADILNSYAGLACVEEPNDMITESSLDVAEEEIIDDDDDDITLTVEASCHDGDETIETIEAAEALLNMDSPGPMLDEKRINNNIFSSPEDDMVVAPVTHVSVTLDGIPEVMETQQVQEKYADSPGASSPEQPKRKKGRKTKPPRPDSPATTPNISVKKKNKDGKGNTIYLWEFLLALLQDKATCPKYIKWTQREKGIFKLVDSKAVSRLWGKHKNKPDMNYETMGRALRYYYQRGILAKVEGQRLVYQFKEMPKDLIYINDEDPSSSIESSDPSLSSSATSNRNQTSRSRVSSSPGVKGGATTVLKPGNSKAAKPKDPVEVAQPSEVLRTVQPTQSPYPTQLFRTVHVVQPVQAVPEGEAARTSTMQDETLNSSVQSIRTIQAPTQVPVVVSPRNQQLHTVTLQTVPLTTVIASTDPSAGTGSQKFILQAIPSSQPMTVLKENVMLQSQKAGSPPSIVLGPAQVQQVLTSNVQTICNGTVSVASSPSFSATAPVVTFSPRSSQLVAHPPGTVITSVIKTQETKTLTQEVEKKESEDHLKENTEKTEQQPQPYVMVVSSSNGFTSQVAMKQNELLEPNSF
Chain of ELF4 (Q99607 whole entry): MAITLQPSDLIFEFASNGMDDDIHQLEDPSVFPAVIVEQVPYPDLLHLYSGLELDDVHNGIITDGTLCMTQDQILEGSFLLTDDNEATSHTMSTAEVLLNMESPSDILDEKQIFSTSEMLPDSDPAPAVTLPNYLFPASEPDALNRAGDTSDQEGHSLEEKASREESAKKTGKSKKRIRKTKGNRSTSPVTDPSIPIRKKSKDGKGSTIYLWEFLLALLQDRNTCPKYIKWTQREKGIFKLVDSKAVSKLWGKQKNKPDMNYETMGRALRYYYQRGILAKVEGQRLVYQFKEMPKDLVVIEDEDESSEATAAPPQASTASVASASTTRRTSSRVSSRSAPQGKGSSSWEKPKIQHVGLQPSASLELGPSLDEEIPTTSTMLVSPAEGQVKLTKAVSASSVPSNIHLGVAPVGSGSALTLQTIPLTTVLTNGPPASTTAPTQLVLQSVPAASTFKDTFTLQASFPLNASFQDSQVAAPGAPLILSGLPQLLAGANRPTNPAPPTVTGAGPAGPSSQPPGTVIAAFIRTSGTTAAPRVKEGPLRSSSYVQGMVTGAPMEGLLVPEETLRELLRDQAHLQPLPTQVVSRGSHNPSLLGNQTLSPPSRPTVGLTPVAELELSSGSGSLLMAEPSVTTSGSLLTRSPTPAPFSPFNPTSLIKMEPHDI
Chain of ETV1 (P50549 whole entry): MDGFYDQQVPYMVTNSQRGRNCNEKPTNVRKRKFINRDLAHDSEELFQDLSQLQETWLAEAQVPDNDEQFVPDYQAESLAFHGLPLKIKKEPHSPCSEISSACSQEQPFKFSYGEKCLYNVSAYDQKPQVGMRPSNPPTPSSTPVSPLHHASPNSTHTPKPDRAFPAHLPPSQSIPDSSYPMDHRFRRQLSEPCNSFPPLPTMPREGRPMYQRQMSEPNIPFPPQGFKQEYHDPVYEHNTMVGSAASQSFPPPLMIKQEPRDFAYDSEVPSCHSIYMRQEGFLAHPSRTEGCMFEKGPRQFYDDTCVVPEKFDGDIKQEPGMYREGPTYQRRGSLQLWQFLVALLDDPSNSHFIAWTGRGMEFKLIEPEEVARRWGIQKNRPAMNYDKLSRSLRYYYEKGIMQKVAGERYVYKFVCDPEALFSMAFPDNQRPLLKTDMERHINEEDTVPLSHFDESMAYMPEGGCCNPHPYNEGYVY

Consider TCGCGG, for which the binding signal in experiment [1] was 1.07 fold enrichment (6-mer frequency, TF over GST control); in experiment [2] it was 1.02 fold enrichment (6-mer frequency, TF over GST control); in experiment [3], 1 fold enrichment (6-mer frequency, TF over GST control); in experiment [4] it was 1.02 fold enrichment (6-mer frequency, TF over GST control); in [5] it was 1.02 fold enrichment (6-mer frequency, TF over GST control); in [6], 1.03 fold enrichment (6-mer frequency, TF over GST control). Also, the binding signal in experiment [7] is 1.05 fold enrichment (6-mer frequency, TF over GST control); in [8], 1.11 fold enrichment (6-mer frequency, TF over GST control); in experiment [9] it was 1.03 fold enrichment (6-mer frequency, TF over GST control); in experiment [10] it was 1.09 fold enrichment (6-mer frequency, TF over GST control); in experiment [11] it was 1.04 fold enrichment (6-mer frequency, TF over GST control); in experiment [12], 1.01 fold enrichment (6-mer frequency, TF over GST control). Moreover, the binding signal in [13] is 1.02 fold enrichment (6-mer frequency, TF over GST control); in experiment [14], 1 fold enrichment (6-mer frequency, TF over GST control); in experiment [15], 1.04 fold enrichment (6-mer frequency, TF over GST control).
As to CATCAA, the binding signal is 1.01 fold enrichment (6-mer frequency, TF over GST control) in experiment [16]; 1.03 fold enrichment (6-mer frequency, TF over GST control) in experiment [1]; 1.03 fold enrichment (6-mer frequency, TF over GST control) in [2]; 1.07 fold enrichment (6-mer frequency, TF over GST control) in experiment [17]; 1 fold enrichment (6-mer frequency, TF over GST control) in experiment [5]; 1.05 fold enrichment (6-mer frequency, TF over GST control) in experiment [6]. Moreover, the binding signal in experiment [9] was 1.03 fold enrichment (6-mer frequency, TF over GST control); in experiment [18], 1.01 fold enrichment (6-mer frequency, TF over GST control); in experiment [10] it was 1.02 fold enrichment (6-mer frequency, TF over GST control); in [11], 1.08 fold enrichment (6-mer frequency, TF over GST control).
